GIRK2 activ: opens human GIRK2 potassium channels; P48051; 0.05% of 63,000 active; AID 1259325; calls only for hits at 25 µM; HEK293-GIRK2 thallium flux, Thallos fluorescence, MPD; call rule not given here
Target sequence (P48051 whole entry, looked up): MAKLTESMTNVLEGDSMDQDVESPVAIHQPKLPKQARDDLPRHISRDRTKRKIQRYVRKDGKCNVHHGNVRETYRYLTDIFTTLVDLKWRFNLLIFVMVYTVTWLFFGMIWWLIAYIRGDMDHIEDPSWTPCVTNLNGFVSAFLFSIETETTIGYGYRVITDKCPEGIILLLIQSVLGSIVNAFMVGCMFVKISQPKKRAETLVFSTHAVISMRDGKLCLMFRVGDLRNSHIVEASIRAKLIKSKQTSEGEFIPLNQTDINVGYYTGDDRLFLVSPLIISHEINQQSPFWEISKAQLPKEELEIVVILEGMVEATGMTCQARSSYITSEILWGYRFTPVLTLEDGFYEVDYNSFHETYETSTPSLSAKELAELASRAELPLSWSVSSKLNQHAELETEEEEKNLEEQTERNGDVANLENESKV
Starred values were filed as active, the others as inactive; i = inactive; + = active, no number. The full list was thinned out, with hits kept by preference.

SMILES	GIRK2 activ
Cc1c(C(=O)N2CCC(C(=O)Nc3nccs3)CC2)cnn1-c1ccccc1	i
COc1ccccc1N1CCN(c2nccnc2SCC(=O)Nc2ccc(C)cc2)CC1	i
COc1coc(C(=O)NCc2ccccc2)cc1=O	i
COCCCn1c(C(=O)N(C)C)cc2c(=O)n3ccccc3nc21	i
CCN(CC)c1ccc(-c2noc(CN3CCN(c4ccccc4Cl)CC3)n2)cn1	i
CCOC(=O)c1ccc(NC(=O)c2ocnc2C)cc1	i
CC(C)c1cnc2c(c1SCC(=O)NC1CCCC1)c(=O)n(C)c(=O)n2C	i
O=C(NCC(c1cccs1)N1CCOCC1)C(=O)Nc1ccccc1F (stereo unspecified)	+
Cc1cc(C(=O)NCC2(c3cccs3)CC2)c(C)o1	i
COC(=O)c1ccccc1NC(=O)c1nnn(-c2ccccc2)c1-c1ccccn1	i
O=c1[nH]c2nc(NCCCn3cccn3)ncc2c(=O)n1C1CCCC1	i
COc1ccc(CCNC(=O)N2CCC(Cn3ccnc3C(C)C)CC2)cc1	i
Cc1cc(C)c2c(=O)c(-c3nc4ccccc4s3)coc2c1	i
Cc1nn(-c2ccc(C(=O)NCc3cccc(Cl)c3)cn2)c(C)c1C	i
Nc1nc(-c2ccc(F)cc2)c(-c2ccc3ncccc3n2)s1	i
O=C(Cn1nc2c(c1NC(=O)c1ccc(C(F)(F)F)cc1)CSC2)NCc1ccco1	i
CCOc1ccccc1N1CCN(S(=O)(=O)c2n[nH]c(C)c2C(=O)OC)CC1	i
CN(C)c1cccc(C(=O)N(Cc2ccoc2)Cc2cccs2)c1	i
CSc1ccccc1NC(=O)C(=O)NCC1(c2ccccc2)CCOCC1	+
CC(C)(C)N(C(=O)c1cc(Cl)ccc1[N+](=O)[O-])C(=O)N1CCCCC1	i
COc1cc(OC)cc(C(=O)NCC2(O)CCc3ccccc3C2)c1 (stereo unspecified)	i
O=C(Nc1cc2ccccc2oc1=O)c1cnn2c1OCCC2	i
COCc1nc2ccccc2n1CCCOc1ccc(Cl)cc1	i
COCCn1c(-c2nc(C(=O)Nc3nccs3)cs2)cc2ccccc21	i
CC(C)OC(=O)CCC/C=C\CC1C(O)C[C@H](F)[C@@H]1/C=C/[C@H](O)C1Cc2ccccc2C1 (stereo partly specified)	i
SMILES	GIRK2 activ
CCN(CC)c1ccc(-c2noc(CN3CCSCC3)n2)cn1	i
CCOc1c(C)cc(S(=O)(=O)NCC(O)c2ccoc2)cc1C (stereo unspecified)	i
CN(C)S(=O)(=O)N1CC(c2nc(-c3cccc(Cl)c3)no2)C1	i
O=C(Nc1ccccc1F)N1CCN(c2ccc(-c3ccc4c(c3)OCO4)nn2)CC1	i
O=C(CSc1ncccc1-c1nc2ccccc2[nH]1)NCC1CCCO1 (stereo unspecified)	i
CCCNC(=O)C1CCC(Cn2c(=O)c3sccc3n(CC(=O)NC3CCCC3)c2=O)CC1 (stereo unspecified)	i
Cc1ccc2c(c1)N(C)C(=O)c1cc(NC(=O)Nc3cccs3)ccc1O2	i
COc1ccccc1-n1nnc(C(=O)Nc2nc(C)cs2)c1-c1ccccn1	+
COc1ccc(-c2ccc(=O)n(C(C)C(=O)Nc3cccc(-c4csc(C)n4)c3)n2)cc1 (stereo unspecified)	i

Screening data from PubChem BioAssay.
